Our source for the composite z-score and z-score values is PubChem BioAssay.

Active and inactive are the calls of the source. Unless noted, the rule behind the calls is not given here.

For assay [1], the system named is XIP peptide (Xip251-270) binding. Nature of the assay: XIP fragment 251-270 binding compounds – biochemical, small-molecule microarray, fluorescence 635/667 nm, 0.1 µg/mL protein, primary screen (AID 1182). As to conditions: fluorescent protein binding, 635 nm, higher = more signal, called active from +8 up or from −8 down.
Assay [2] relates to XIP peptide (Xip251-270). Nature of the assay: compounds binding XIP fragment 251-270 – biochemical, small-molecule microarray, fluorescence 635/667 nm, 0.5 µg/mL protein, primary screen (AID 1183). Conditions: fluorescence 635 nm, higher = more signal.
Assay [3] in a line: blood-stage malaria parasite viability loss – strain 3D7, DAPI fluorescence, 100 nL, primary screen (AID 1184).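 Note: parasites grown inside human red blood cells in medium with human serum.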 As to conditions: P. falciparum 3D7 growth, 3 d, higher = more signal.
Assay [4] deals with Homeobox protein Hox-A13 (Mus musculus) (UniProt Q62424). The assay can be described thus: disruptors of Hoxa13 oligonucleotide interaction – biochemical, fluorescence polarization, labeled oligonucleotide, primary screen (AID 1185). Conditions: Hoxa13:DNA binding, 15 min, higher = more signal, called active from +8 up or from −8 down. On the technique in general: In fluorescence polarisation assays a small probe gives low polarisation when free and higher when bound to something large.
Chain of Homeobox protein Hox-A13 (Mus musculus) (Q62424 whole entry, looked up): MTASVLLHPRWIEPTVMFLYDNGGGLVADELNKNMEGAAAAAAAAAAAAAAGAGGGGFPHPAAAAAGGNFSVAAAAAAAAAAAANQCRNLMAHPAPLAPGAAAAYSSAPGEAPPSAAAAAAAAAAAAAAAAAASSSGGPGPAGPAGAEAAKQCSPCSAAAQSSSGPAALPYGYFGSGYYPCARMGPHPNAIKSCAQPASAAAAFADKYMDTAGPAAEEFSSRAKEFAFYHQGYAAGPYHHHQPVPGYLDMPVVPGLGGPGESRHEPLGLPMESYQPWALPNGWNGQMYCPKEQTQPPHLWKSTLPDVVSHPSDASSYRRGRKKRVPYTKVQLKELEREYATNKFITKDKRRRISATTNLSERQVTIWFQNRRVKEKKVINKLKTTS

Assay [5] can be described thus: blockers of DNA damage checkpoint Chk1 activation – imaging, HeLa, hydroxyurea, phospho-Chk1 antibody, percent positive cells, primary screen (AID 1186). Conditions: hydroxyurea-induced phospho-Chk1 immunofluorescence imaging, higher = more signal.
Assay [6] is described as follows: blockers of DNA damage checkpoint Chk1 activation – imaging, HeLa, hydroxyurea, phospho-Chk1 nuclear intensity, primary screen (AID 1187). As to conditions: hydroxyurea-induced phospho-Chk1 immunofluorescence imaging, higher = more signal.

For the compound `COCCOC(=O)N1C(=O)[C@@]2(c3cc(C#CCNC(N)=O)ccc31)[C@H](C(=O)N1CCCCCCC1)[C@H]1C(=O)O[C@H](c3ccccc3)[C@H](c3ccccc3)N1[C@@H]2c1ccc(O)cc1`, the composite z-score is 0.328 (inactive) in assay [1] and 0.46 in assay [2]. Further, the z-score in assay [3] was 0.178; in assay [4] it was 0.172 (inactive); in assay [5], 0.0004 (inactive); in assay [6], 0.132 (inactive).

With `COCCOC(=O)N1C(=O)[C@@]2(c3ccccc31)[C@H](c1ccc(OCCO)cc1)N1[C@H](c3ccccc3)[C@H](c3ccccc3)OC(=O)[C@H]1[C@@H]2C(=O)Nc1nc2ccccc2s1`, the composite z-score was 1.72 (inactive) in assay [1] and 0.745 in assay [2]. The z-score in assay [3] was -0.365; in assay [4], 0.0267 (inactive); in assay [5], -0.0021 (inactive); in assay [6], -0.178 (inactive).

Regarding `O=C1O[C@@H](c2ccccc2)[C@@H](c2ccccc2)N2[C@@H](c3ccc(O)cc3)[C@]3(C(=O)Nc4ccccc43)[C@@H](C(=O)Nc3nc4ccccc4s3)[C@H]12`, the composite z-score in assay [1] is 1.03 (inactive); in assay [2] it was 0.638. Also, the z-score was -0.247 in assay [3], 2.05 (inactive) in assay [4], -0.193 (inactive) in assay [5] and -0.259 (inactive) in assay [6].

With `C=C(CCCC)C(=O)CC[C@@H](OC(=O)c1ccccc1-c1ccccc1C(=O)O)c1cccc(OCCO)c1`, the composite z-score is 1.03 (inactive) in assay [1] and 0.204 in assay [2]. Further, the z-score in assay [3] was -2.46; in assay [4], -5.72 (inactive); in assay [5], 0.456 (inactive); in assay [6] it was 0.408 (inactive).

Consider `CO[C@H]1O[C@H](CO)[C@@H](OC(=O)Nc2ccc(C(F)(F)F)cc2)[C@H](OC(=O)Nc2ccc3c(c2)OCO3)[C@H]1OC(=O)Nc1ccc2c(c1)OCO2`, for which the composite z-score in assay [1] is 1.22 (inactive); in assay [2], 0.898. The z-score was -1.76 in assay [3], -3.94 (inactive) in assay [4], -0.318 (inactive) in assay [5] and -0.559 (inactive) in assay [6].

For `Cc1ccc(S[C@]2(C(=O)NC(C)C)CC(=O)N(Cc3ccccc3C(F)(F)F)[C@@H]2c2ccc(CO)cc2I)cc1`, the composite z-score in assay [1] was 0.136 (inactive); in assay [2], 0.582. Also, the z-score in assay [3] is -1.14; in assay [4], -1.9 (inactive); in assay [5], 0.0101 (inactive); in assay [6], 0.293 (inactive).

In the case of `CC(C)(C)OC(=O)CC[C@]1(C(=O)N2CCOCC2)N=C(c2ccc(OCCCO)cc2)O[C@H]1c1ccccc1`, the composite z-score in assay [1] is -0.0263 (inactive); in assay [2], 0.689. Besides, the z-score in assay [3] was -0.29; in assay [4] it was -5.96 (inactive); in assay [5] it was -0.443 (inactive); in assay [6] it was -0.494 (inactive).

In the case of `COCCOC(=O)N1C(=O)[C@@]2(c3cc(C#Cc4ccc(OC)cc4)ccc31)[C@H](C(=O)NC[C@H](O)c1ccccc1)[C@H]1C(=O)O[C@H](c3ccccc3)[C@H](c3ccccc3)N1[C@@H]2c1ccc(O)cc1`, the composite z-score was 1.42 (inactive) in assay [1] and 0.775 in assay [2]. Also, the z-score was -0.754 in assay [3], -1.78 (inactive) in assay [4], -0.045 (inactive) in assay [5] and 0.126 (inactive) in assay [6].

Turning to `C=CCOC(=O)[C@H]1[C@@H]2C(=O)O[C@@H](c3ccccc3)[C@@H](c3ccccc3)N2[C@@H](c2ccc(OCCOC(=O)[C@H]3C[C@H]4C(=O)N[C@@H](Cc5ccccc5)C(=O)N4[C@H]3c3ccc(O)cc3)cc2)[C@]12C(=O)Nc1ccc(I)cc12`, the composite z-score in assay [1] is 0.451 (inactive); in assay [2] it was 0.768. The z-score in assay [3] was -1.62; in assay [4], 1.21 (inactive); in assay [5], -0.688 (inactive); in assay [6], -0.476 (inactive).

As to `COCC(=C=CC[C@H](O)c1ccc(OCCO)cc1)C[C@H](O)COCc1ccccc1`, the composite z-score in assay [1] was -0.0114 (inactive); in assay [2], 0.698. For the same compound, the z-score in assay [3] was -2.74; in assay [4] it was -5.25 (inactive); in assay [5] it was -0.364 (inactive); in assay [6], 0.19 (inactive).

For `C=CC[C@H](OC(=O)Nc1ccc(OC)cc1)c1ccc(O)c2ccccc12`, the results for the composite z-score in assay [1] and in assay [2] were -0.104 (inactive) and 0.616, respectively. Further, the z-score is -1.36 in assay [3], -0.0657 (inactive) in assay [4], 0.936 (inactive) in assay [5] and 0.821 (inactive) in assay [6].

Regarding `NCCCCCNC(=O)[C@@H]1C[C@@H]2C(=O)N[C@@H](CCCCN)C(=O)N2[C@@H]1c1cccc(OCCO)c1`, the composite z-score in assay [1] is 0.824 (inactive); in assay [2], 0.793. In addition, the z-score is -0.119 in assay [3], -0.453 (inactive) in assay [4], 0.0424 (inactive) in assay [5] and -0.0136 (inactive) in assay [6].

As to `CC(C)C[C@@H]1NC(=O)[C@H]2C[C@@H](C(=O)NCCCCCC[N+](C)(C)C)[C@@H](c3cccc(OCCO)c3)N2C1=O`, the composite z-score in assay [1] was 0.506 (inactive); in assay [2] it was 0.748. Further, the z-score in assay [3] was -0.411; in assay [4] it was -5.33 (inactive); in assay [5], -0.481 (inactive); in assay [6], -0.503 (inactive).

As to `CN1C(=O)C2C=CC(C(O)c3c(F)cccc3Cl)N(Nc3ccccc3)C2C1=O` (stereo not given), the results for the composite z-score in assay [1] and in assay [2] were -0.108 (inactive) and 0.324, respectively. For the same compound, the z-score is 1.04 in assay [3], -3.42 (inactive) in assay [4], 0.563 (inactive) in assay [5] and 0.463 (inactive) in assay [6].

Regarding `COc1cc2c(cc1O)C(C)N(Cc1cc3c(cc1Br)OCO3)CC2` (stereo not given), the results for the composite z-score in assay [1] and in assay [2] were 1.5 (inactive) and 0.291, respectively. The z-score in assay [3] is -2.03; in assay [4], -1.58 (inactive); in assay [5] it was -0.765 (inactive); in assay [6], -1.06 (inactive).
